According to PubChem BioAssay AID1779 (Sanford-Burnham Center for Chemical Genomics, 2009):
About 160 (0.055%) of roughly 290,000 compounds were called active. Many of the other results were omitted from the sample, so actives are more common in it than they were. Values without a mark were called inactive. Cut-off read from the data, not from the text of the source: active = inhibition above about 50%; inactive = the rest.

Each compound was assayed against Tyrosine-protein phosphatase non-receptor type 22 (Homo sapiens) (UniProt Q9Y2R2) (assay: inhibitors of LYP phosphatase, biochemical, fluorescence intensity, uHTS (AID 1779;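 note: plate controls were vehicle with enzyme for no effect and no enzyme for full effect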)). Conditions: recombinant LYP phosphatase, at 11.5 µM, stronger effect = higher value.
Tyrosine-protein phosphatase non-receptor type 22 (Homo sapiens), sequence (Q9Y2R2 whole entry, looked up): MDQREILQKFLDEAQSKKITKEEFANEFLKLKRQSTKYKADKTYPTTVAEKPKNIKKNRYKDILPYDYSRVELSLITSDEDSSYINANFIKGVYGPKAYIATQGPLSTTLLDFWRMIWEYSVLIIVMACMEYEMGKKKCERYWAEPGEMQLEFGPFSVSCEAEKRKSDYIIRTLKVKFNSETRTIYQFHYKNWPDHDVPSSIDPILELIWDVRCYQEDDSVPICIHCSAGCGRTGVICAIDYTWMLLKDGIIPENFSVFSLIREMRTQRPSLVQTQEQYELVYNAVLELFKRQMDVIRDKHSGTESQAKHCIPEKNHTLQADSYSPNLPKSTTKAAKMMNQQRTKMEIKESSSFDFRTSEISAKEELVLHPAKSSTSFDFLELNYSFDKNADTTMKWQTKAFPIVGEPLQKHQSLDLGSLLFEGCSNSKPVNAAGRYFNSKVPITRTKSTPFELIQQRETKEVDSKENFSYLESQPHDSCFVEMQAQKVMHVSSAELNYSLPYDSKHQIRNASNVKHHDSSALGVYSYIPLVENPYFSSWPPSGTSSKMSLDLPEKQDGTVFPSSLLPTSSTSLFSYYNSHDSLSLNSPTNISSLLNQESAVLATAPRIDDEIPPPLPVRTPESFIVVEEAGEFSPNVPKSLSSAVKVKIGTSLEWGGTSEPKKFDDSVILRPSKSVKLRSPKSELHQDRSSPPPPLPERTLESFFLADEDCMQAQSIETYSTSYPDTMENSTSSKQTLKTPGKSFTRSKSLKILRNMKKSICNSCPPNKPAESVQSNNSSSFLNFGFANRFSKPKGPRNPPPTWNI
`CCN(CCCNC(=O)C1CCN(S(=O)(=O)c2cccc3nonc23)CC1)Cc1ccccc1` was tested, and the inhibition was -4.7%.
`CCCC(=O)NCCc1cc2ccc(C)c(C)c2[nH]c1=O` was tested, and the inhibition was 67.2% (active).
With `C[C@]12C=CC(=O)C=C1CC[C@@H]1[C@@H]2C(=O)C[C@@]2(C)[C@H]1CC[C@]2(O)C(=O)CO` the inhibition was -5.9%.
For `CCOC(=O)N1CCN(S(=O)(=O)c2cc(Br)cc3c2N(C(C)=O)C(C)C3)CC1` (centres undefined), the inhibition was 3%.
In the case of `CCCc1nc(SCC(=O)c2ccc(OC)cc2)c2c(=O)n(C)c(=O)n(C)c2n1`, the inhibition is reported as 7.4%.
Compound `COc1ccc(C(=O)Nc2nc(N3C(=O)c4ccccc4C3=O)n(-c3ccccc3)n2)cc1` has an inhibition of -1.2%.
In the case of `COc1ccc(C(C#N)(CCC#N)CCC#N)cc1OC`, the inhibition is reported as 56.1% (active).
Work on `N#C/C(=C(/O)c1ccc(C(=O)c2ccccc2)cc1)c1nc2ccccc2[nH]1` yielded an inhibition of -4.1%.
`COc1cc2c(cc1OC)-c1nnc(-c3ccco3)n1C1(CCCC1)C2` gave an inhibition of -4.3%.
`CC1=NN(C(=O)c2ccc(Cn3cc([N+](=O)[O-])cn3)cc2)C(O)(C(F)(F)F)C1` (centres undefined) showed an inhibition of -3.4%.
Compound `COc1ccccc1NC(=O)CSc1nnc(Cc2cccn2C)n1-c1ccc(F)cc1` has an inhibition of 1.1%.
`CCN(CC)CCNC(=O)C1CCN(S(=O)(=O)N2CCCCC2)CC1` was tested, and the inhibition was -7.2%.
With `COc1ccc2[nH]c(C)c(CCNC(=S)Nc3ccccc3C)c2c1` the inhibition was 0.8%.
Work on `O=C(c1cc2cc(Cl)ccc2[nH]1)N1CCN(C(=O)c2ccco2)CC1` yielded an inhibition of -9.3%.
In the case of `COc1ccc(OCC(=O)N/N=C/c2ccc(OC)c(OC)c2C(=O)O)cc1`, the inhibition is reported as 53.1% (active).
For `Cc1ccccc1Cc1c(C)nc2ncnn2c1C`, the inhibition was -9%.
Work on `Cc1cc(Cl)ccc1OCc1n[nH]c(=S)n1C1CCCCC1` yielded an inhibition of 4%.
In the case of `N/C(=N\N=C\c1ccco1)SC1CC(=O)N(c2ccccc2)C1=O` (centres undefined), the inhibition is reported as -2.9%.
With `CCCN1C(=O)C2(C(C(=O)c3ccc(C)o3)=C(O)C(=O)N2CCCOC)c2ccccc21` (centres undefined) the inhibition was 3.3%.
Work on `COc1cc(/C=N/NC(=O)c2cc(-c3ccccc3OC(C)C)nc3ccccc23)ccc1O` yielded an inhibition of 4.4%.
Work on `C(=N\Nc1nc(-c2ccccc2)cs1)/c1cccnc1` yielded an inhibition of 4.2%.
For `Cc1ccc(S(=O)(=O)c2nc(-c3ccccc3)oc2NCCN2CCOCC2)cc1`, the inhibition was 67.9% (active).
`CC(=O)NNc1ncnc2c1cnn2-c1ccccc1` showed an inhibition of 1.3%.
`O=C(c1c(F)cccc1F)N1CCC(O)(c2cccnc2)CC1` showed an inhibition of -8.4%.
Work on `CCc1ccc(OCc2nnc(SCC(=O)NC3CCCCC3)o2)cc1` yielded an inhibition of -6.8%.
For `CC1(C)CCC(=O)N(c2ccccc2)C1=O`, the inhibition was -3%.
For `COc1ccc(C(=O)c2no[n+]([O-])c2C(=O)c2ccc(OC)cc2)cc1`, the inhibition was 7.8%.
With `COCCn1nnnc1C(c1cccc(C(F)(F)F)c1)N1CCOCC1` (centres undefined) the inhibition was -7%.
Work on `NS(=O)(=O)c1ccc(NC(=O)C2C3C=CC(C3)C2C(=O)O)cc1` (centres undefined) yielded an inhibition of -7.2%.
In the case of `CC(=O)c1ccc2noc(-c3cccc(C)c3)c2c1`, the inhibition is reported as 8.5%.
Work on `CC/C(=N\O)c1c(O)c2c(n(-c3ccccc3)c1=O)CCCC2` yielded an inhibition of 3.9%.
For `CC(=O)NS(=O)(=O)c1ccc(NC(=O)C2C3C=CC(C3)C2C(=O)O)cc1` (centres undefined), the inhibition was 59.6% (active).
`CCC(C)n1c(C)nc2c(c1=O)c1nc3ccccc3nc1n2CCC1=CCCCC1` (centres undefined) gave an inhibition of 7.5%.
`c1coc(C2Nc3cccc4cccc(c34)N2)c1` showed an inhibition of 18.4%.
`CCOc1ccc(Cl)cc1/C=N/NC(=O)c1ccccc1` gave an inhibition of -4.5%.
Compound `CSCCC(NC(=O)c1ccccc1)C(=O)N(C)CC(=O)Nc1ccc(N2CCOCC2)cc1` (centres undefined) has an inhibition of -6.8%.
For `Cc1c(N=Nc2ccc(O)cc2)c(=O)n(-c2ccccc2)n1C`, the inhibition was -2.3%.
`Cc1cc2oc(=O)cc(CN(C)Cc3ccccc3F)c2cc1Cl` showed an inhibition of -0.7%.
With `CCOC1(C)OCC(=O)[C@]2(CCC3C4CCC5=CC(=O)C=CC5(C)C4C(=O)CC32C)O1` (some centres undefined) the inhibition was 55.8% (active).
In the case of `O=S(=O)(CCCc1ccccc1)c1ncn[nH]1`, the inhibition is reported as -3%.
In the case of `O=C(COc1ccc(/C=N/NC(=O)c2ccc(O)cc2)cc1)Nc1cccc([N+](=O)[O-])c1`, the inhibition is reported as 56.7% (active).
In the case of `CCCOc1ccc(/C=N/NC(=O)CSc2ccccn2)cc1OC`, the inhibition is reported as 0.2%.
`CCOC(=O)c1sc2nc3c(SCCC#N)cc(C(=O)c4cc(F)ccc4O)cn3c(=O)c2c1C` showed an inhibition of 1.4%.
`Cc1cccc(OCC(O)CN2CCOCC2)c1` (centres undefined) gave an inhibition of -8.2%.
For `CC(=O)OCC(=O)[C@@]1(O)CC[C@H]2[C@@H]3CCC4=CC(=O)C=C[C@]4(C)[C@H]3C(=O)C[C@@]21C`, the inhibition was -4.3%.
For `COc1ccc(OC(C)C(=O)N2CC(C)OC(C)C2)cc1` (centres undefined), the inhibition was 63.6% (active).
With `Cc1ccc(OCC(=O)N/N=C\c2ccco2)c(C)c1` the inhibition was 51.3% (active).
For `COCC(=O)N(Cc1cc2ccc(C)cc2[nH]c1=O)c1cccc(C)c1`, the inhibition was -1%.
Compound `CCN(CC)CCNC(=O)Cc1nn(CC)c(=O)c2ccccc12` has an inhibition of -9.1%.
`COc1ccc(S(=O)(=O)N2CCCCCC2)cc1C(=O)OCc1c(C)noc1C` was tested, and the inhibition was 50.5% (active).
Compound `O=C(COC(=O)c1cc(-c2cccs2)nn1-c1ccccc1)Nc1ccc(Cl)c([N+](=O)[O-])c1` has an inhibition of 2%.
Work on `CCCCOc1ccc(N(CC(=O)NC(C)C)C(=O)CCC(=O)Nc2ccccn2)cc1` yielded an inhibition of -3.4%.
In the case of `CC(C)CCNC(=O)c1ccc2c(Cl)c3c(nc2c1)CCC3`, the inhibition is reported as 85.9% (active).
In the case of `Cc1cc2nc(Cl)c(Cl)nc2cc1C`, the inhibition is reported as -2.6%.
`CSc1nc(-c2ccccc2)nn1C(=O)c1ccco1` was tested, and the inhibition was -3%.
`COc1cc(/C=C2/SC(=S)N(CCC(=O)Nc3ccc(C(=O)O)cc3)C2=O)cc(OC)c1OC` showed an inhibition of -0.9%.
`CCOC(=O)c1cnc2c(Cl)cccc2c1NCCN1CCOCC1` showed an inhibition of -9.2%.
`Brc1cc2c(cc1CN1CCc3ccccc3C1)OCO2` showed an inhibition of -4.6%.
`CC1(NC(=O)CC[N+](C)(C)CCO)CS(=O)(=O)CC1S(=O)(=O)[O-]` (centres undefined) gave an inhibition of 0.6%.
Compound `COc1ccc(/C=C2\SC(N)=NC2=O)cc1Br` has an inhibition of -4.5%.
`CCC(=O)Nc1ccc2nc3c(=O)[nH]c(=S)[nH]c3nc2c1` was tested, and the inhibition was -5.4%.
Compound `CCCN1C(=O)C(O)(CC(=O)c2ccc3c(c2)OCCO3)c2ccccc21` (centres undefined) has an inhibition of 3.1%.
`COCCn1c(=N)c(S(=O)(=O)c2ccc(F)cc2)cc2c(=O)n3ccccc3nc21` was tested, and the inhibition was -34.1%.
With `CN1CCN(S(=O)(=O)c2cccc(C(=O)NCCOc3ccccc3F)c2)CC1` the inhibition was -15.4%.
`COCCn1c(=O)c2cc3c(=O)n(CCOC)c(=O)c3cc2c1=O` was tested, and the inhibition was -8.5%.
For `O=C(NCCCN1CCCC1=O)c1cccs1`, the inhibition was 2.8%.
Compound `CCc1nnc(NS(=O)(=O)c2ccc(NC(=O)c3cccc4ccccc34)cc2)s1` has an inhibition of 1.6%.
With `COc1ccc2c(-c3ccccc3)cc(N3CCOCC3)nc2c1` the inhibition was 72.7% (active).
With `CCC(C)NCCOCCOc1ccc(Cl)c(C)c1C` (centres undefined) the inhibition was 76.9% (active).
`CC(C)CC(=O)Nc1ccc(C(=O)CN2CCN(c3ccc(O)cc3)CC2)cc1` was tested, and the inhibition was -9.4%.
`Cc1cc(Cl)ccc1OCC(=O)OCC(=O)Nc1ccc(F)c([N+](=O)[O-])c1` was tested, and the inhibition was 62% (active).
`Cc1cccn2c(=O)c3cc(C(=O)NC4CCCCC4)c(=N)n(CCN4CCOCC4)c3nc12` gave an inhibition of -35.6%.
Compound `CCC1=C(OC(=O)N(CC)CC)N2C(=O)OC(=NCC3CC3)[C@]2(C)[C@H]2C1=CC[C@H]1C(=O)NC(=O)[C@H]12` has an inhibition of -0.8%.
Work on `CCCOc1ccc(CN2CCOCC2)cc1OC` yielded an inhibition of -8%.
Compound `CC(=O)Nc1ccc(NC(=O)C2C3C=CC(C3)C2C(=O)O)cc1` (centres undefined) has an inhibition of -6.4%.
`Cc1cc(C)cc(OCC(=O)N/N=C/c2ccncc2)c1` gave an inhibition of -10.7%.
For `COc1ccc2c(OC)cc(=O)n(C)c2c1`, the inhibition was 59.6% (active).
`COc1ccc(N2C(=O)CC(NC34CC5CC(CC(C5)C3)C4)C2=O)c(OC)c1` (centres undefined) showed an inhibition of -6.7%.
For `O=C(Nc1nccs1)c1ccc(S(=O)(=O)c2ccccc2)cc1`, the inhibition was -4.6%.
With `CCCCC(C(=O)OCC)C(N)Cc1ccc(F)cc1` (centres undefined) the inhibition was 89.5% (active).
`O=C(CNC(=O)c1ccc(Cl)cc1)NCC(F)(F)F` was tested, and the inhibition was 68.8% (active).
In the case of `OCCOCCn1c(-c2ccccc2)nc(=S)c2c1CCCC2`, the inhibition is reported as -2.3%.
`O=C(Nc1ccc2nc(-c3ccco3)c(-c3ccco3)nc2c1)N1CCCCCC1` showed an inhibition of 17.4%.
For `CC(C)(C)c1ccc(C2(C)NC(=O)N(CC(=O)NCc3cccs3)C2=O)cc1` (centres undefined), the inhibition was -8.4%.
`CCOC(=O)C(C(C)C)C(N)Cc1ccc(F)cc1` (centres undefined) gave an inhibition of -7.7%.
Work on `Cc1cccc(NC(=O)CN2CCOCC2)c1C` yielded an inhibition of -9.5%.
`O=C(NCc1ccccc1)c1ccc2ccccc2n1` showed an inhibition of -6.3%.
In the case of `CS(=O)(=O)N1CCc2ccc(NC(=O)C3CCCO3)cc2C1` (centres undefined), the inhibition is reported as 73.9% (active).
Work on `Cc1c(N=Cc2cc(Br)cc(Br)c2O)cccc1C(=O)O` yielded an inhibition of -7.4%.
For `Cc1nn(Cc2ccc(Cl)cc2)c(C)c1NC(=O)CSc1n[nH]c(C)c1[N+](=O)[O-]`, the inhibition was -3.2%.
Work on `O=C(CCN1C(=O)c2ccccc2C1=O)NCc1ccco1` yielded an inhibition of -4.2%.
In the case of `CCOC(=O)c1ccc(NC(=S)NC(=O)c2nn(CC)cc2Br)cc1`, the inhibition is reported as 1.9%.
With `COc1cccc(N(C(=O)Cn2nnc(-c3ccc(Cl)cc3)n2)C(C(=O)NCC2CCCO2)c2ccc(C)cc2)c1` (centres undefined) the inhibition was -1.9%.
`Cc1cnc2cc(Cl)c(Cl)cc2n1` was tested, and the inhibition was -3.4%.
